Screening results (PubChem BioAssay)
This is a sample that favours compounds with a hit; in the whole collection about 11% have one here.
JMJD2A Tudor inh = blocks the human JMJD2A Tudor domain; O75164; AlphaScreen JMJD2A-Tudor / H3K4me3 peptide binding; Potency, µM (series often up to 114 µM), inactives show at the top dose activity change, negative = inhibition, hits mostly inhibitors; hit rate 4.4% among 390,000; note: % is set by controls: 0 for no effect and ±100 for the full control effect; nearly all actives have a fitted effect of over 50% in size
BAZ2B block = blocks human BAZ2B. AlphaScreen BAZ2B-H3K14Ac peptide displacement. Potency, µM (highest dose often 114 µM), without a hit: at the top dose activity change, negative = inhibition, most hits filed as inhibitors. hit rate 4.4% among 360,000; note: % is set by controls: 0 for no effect and ±100 for the full control effect; nearly all actives have a fitted effect of over 60% in size
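Complex of BAZ2B and biotin-H3K14Ac (50 nM apiece) forms over 30 min at RT, then faces library compounds up to 110 uM for another 30 min; AlphaScreen beads added, 20 min dark incubation, luminescence read.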
HP1b binding inh = HP1-beta chromodomain-methylated histone interaction inhibition. AlphaScreen HP1-beta / biotin-H3K9me3 peptide binding. Potency, µM (titrated, usually from 114 µM), inactives show top-dose activity change, negative = inhibition, most hits filed as inhibitors. hit rate 0.56% among 390,000. AID 540317; note: nearly all actives have a fitted effect of over 70% in size
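HP1-beta protein (50 nM final) preincubated 30 min at room temperature with biotinylated H3(1-18)K9me3 peptide (50 nM) in PBS pH 7.4, 0.01% Tween-20, then compound added for 30 min. AlphaScreen streptavidin donor/nickel chelate acceptor beads (10 ug/mL final), 30 min dark, luminescence read.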
L3MBTL1 inh = blocks human L3MBTL1; AID 485360; Q9Y468; AlphaScreen L3MBTL1–H3K9me1 peptide binding; hit rate 0.66% among 230,000; Potency, µM (highest dose often 57.1 µM), inactives show at the highest dose activity, negative = inhibition, usual class: inhibitors; note: % is set by controls: 0 for no effect and ±100 for the full control effect; nearly all actives have a fitted effect of over 60% in size
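L3MBTL1 50 nM + b-AHA-H3(1-15)K9me1 75 nM, 30 min RT; compound added, 30 min RT; streptavidin donor/Ni-chelate acceptor beads 10 ug/mL each final, 30 min RT dark; AlphaScreen read.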
G9a block = inhibitors of human histone lysine methyltransferase G9a; hit rate 8.8% among 350,000; Potency, µM (highest dose often 102 µM), for inactives: at the highest dose activity, negative = inhibition, hits mostly inhibitors; Q96KQ7; AID 504332; G9a H3K9 monomethylation, AlphaScreen, 2 h; note: % is set by controls: 0 for no effect and ±100 for the full control effect; nearly all actives have a fitted effect of over 75% in size
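Chemiluminescent proximity detection of H3K9 monomethylation, read after 10 min bead incubation in the dark. Reaction: 20 nM G9a, 500 nM biotin-H3K9 peptide, 20 uM SAM cofactor, 2 h, room temperature, following 15 min enzyme-compound preincubation.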
* hit, by the source's call; ? = inconclusive; nt = no result given; ! = not confirmed by another sample; [ ] = dose if it differs, or a comment. Calls come from the whole dose curve; as a rule, active = well fitted inhibition curve with a large enough effect; inconclusive = small, poorly fitted or top-dose-only effect; inactive = no such curve, though single readings can be large or run the other way. Potency is the fitted concentration of half-maximal effect.

SMILES	JMJD2A Tudor inh	BAZ2B block	HP1b binding inh	L3MBTL1 inh	G9a block
COc1cc(C(=O)Oc2cccc(C(=S)N3CCOCC3)c2)cc(OC)c1OC	-28%	?	-14%	nt	22µM*
CC(C)OCCCNC(=O)c1nn(C)c2c1CSc1ccccc1-2	-22%	-28%	17%	nt	-43%[59 µM]
Cc1cccc(-c2nc3c(C#N)c[nH]n3c2NC2CCCCC2)c1	-8%	6%	34%	nt	?
c1ccc(CSc2nnc(C3CCNCC3)o2)cc1	2%	-16%	61%	nt	-5%[59 µM]
O=C1/C(=C/c2ccc(O)cc2)SC(=S)N1Cc1cccnc1	-5%	-1%	10%	-7%	-45%[59 µM]
O=c1c2ccccc2cnn1Cc1n[nH]c(=S)n1-c1ccc(F)c(Cl)c1	7.9µM*	-25%	32%	-8%	3.2µM*
O=C(CSc1ncc(-c2ccc(Cl)cc2)[nH]1)Nc1ccccc1F	-2%	-20%	18%	nt	10µM*
N#Cc1c(-c2ccccc2)nc(SCC(=O)Nc2nnc(C(F)(F)F)s2)[nH]c1=O	-29%	-21%	16%	19%	50µM*
Cc1ccc(C(=O)NCC(c2cccs2)S(=O)(=O)c2cccs2)cc1C (configuration not stated)	-6%	3%	32%	nt	1%[59 µM]
O=Cc1c(NCCN2CCCC2)c2ccccc2[nH]c1=O	?	6%	31%	9%	10µM*
O=C(Sc1nnc(-c2ccccc2)o1)N1c2ccccc2Sc2ccccc21	50µM*	?	-20%	-14%	8.9µM*
OCC[C@H]1C[C@@H](O)[C@H](O)[C@]2(OCc3ccccc32)O1	-16%	-4%	21%	10%	-13%[2.33 µM]
Cc1ccc(O)c(NC(=O)c2ccco2)c1	-12%	11%	23%	-7%	12%[59 µM]
NC(=O)c1sc2nc3c(c(-c4ccc(Cl)cc4)c2c1N)CCCC3	6%	-4%	41%	nt	11µM*
Cc1ccc(-c2csc(=Nc3cccnc3)n2CCCn2ccnc2)cc1C	?	13µM*	?	?	?
O=C(O)C(Cc1c[nH]c2ccccc12)N1C(=O)C2C3c4ccccc4C(c4ccccc43)[C@@H]2C1=O (some centres not stated)	-21%	-27%	10%	-7%	50µM*
COc1cc(OC)c(OC)cc1CN1CCN(Cc2ccc(SC)cc2)CC1	20µM*	40µM*	?	-6%	3.2µM*
N#CC1=C(N)Oc2cc(N)ccc2C1c1ccccc1Cl (configuration not stated)	-19%	?	25%	2%	nt
COc1ccc(NC(=O)c2cn3c4c(ccc(Cl)c4c2=O)OC(C)C3)cc1OC (configuration not stated)	-25%	-10%	20%	nt	-32%[59 µM]
CN(C)CCCn1c2c(c(SCC(=O)Nc3cccc4ccccc34)nc1=O)CCC2	-17%	13%	-9%	-6%	50µM*
Cc1ccc2nc(N(CCCN(C)C)C(=O)c3sc4ccccc4c3Cl)sc2c1	45µM*	?	?	-11%	50µM*
CCN(CC)S(=O)(=O)c1ccc(OC)c(NC(=O)c2sc3ccccc3c2Cl)c1	-6%	0%	35%	nt	1%[59 µM]
CCCN1CNc2c(c(=O)[nH]c(=S)n2CCc2cc(OC)cc(OC)c2)C1	-9%	nt	22%	nt	nt
O=C(CCCc1ccccc1)Nc1ccnn1C1CCN(Cc2ccccn2)CC1	-10%	?	24%	nt	79µM*
CCCSc1nc(-c2ccc(OC)cc2)cc(-c2ccccc2OC)c1C#N	22%	22%	-39%	nt	1.8µM*
SMILES	JMJD2A Tudor inh	BAZ2B block	HP1b binding inh	L3MBTL1 inh	G9a block
O=C(COC(=O)c1cc(S(=O)(=O)N2CCOCC2)ccc1Cl)NCc1ccccc1	-6%	nt	36%	4%	nt
O=C(N/N=C/C(Cl)=C/c1ccccc1)c1ccco1	-19%	-4%	-20%	-2%	nt
Oc1ccc(N2CCN(Cc3nc4ccccc4[nH]3)CC2)cc1	50µM*	-35%	?	nt	11µM*
Cc1ccc(Nc2c(-c3ccc(N4CCOCC4)cc3)nc3ccc(Cl)cn23)cc1	-15%	nt	27%	nt	-23%[59 µM]
O=c1c(CN2CCN(c3ccccn3)CC2)coc2ccccc12	22µM*	79µM*	?	-1%	?
O=C(NCc1cccc(F)c1)C1CCN(c2nc3ccccc3nc2C(F)(F)F)CC1	-5%	0%	16%	nt	-1%[59 µM]
CC(=O)/C(C[N+]1(C)CCCCC1)=N\O	35µM*	?	-32%	11%	?
COc1ccc(CC(=O)NCCS(=O)(=O)N2CCN(c3ccccc3F)CC2)cc1OC	-13%	0%	20%[57 µM]	nt	10%[59 µM]
O=C(Nc1nc(-c2ccccc2)cs1)c1cccs1	-12%	10%	42%	19%	-6%
COC(=O)c1ccccc1-c1ccc(C(c2c(C)[nH][nH]c2=O)c2c(C)[nH][nH]c2=O)o1	-29%	-11%	1%	4%	2%
Cc1ccc(Cl)cc1-n1nnc(-c2nc(-c3ccc4c(c3)OCO4)no2)c1C	-12%	2%	36%	nt	-16%[59 µM]
O=c1cc(CN2CCN(Cc3ccccc3)CC2)c2ccc(O)c(O)c2o1	?	40µM*	4%	nt	35µM*
CCN(CC)CCN(C(=O)c1ccc2c(c1)CCCC2)c1nc2ccc(C)cc2s1	?	-39%	-10%	nt	?
Cc1cc(C)nc(NC(=O)c2cc(-c3ccc(C)s3)nc3ccccc23)c1	34%	24%	73%	32%	64%[59 µM]
Cc1ccc2c(C)c(C(=O)N(Cc3ccncc3)CC3CCCO3)oc2c1C (configuration not stated)	-28%	-10%	14%	nt	nt
CCOc1ccc(-c2nnc(-c3ccncc3)o2)cc1	50µM*	-36%	?	2%	-30%
COc1ccc(C(=O)Nc2ccc(-c3n[nH]c(=S)o3)cc2)cc1	?	?	26%	nt	1.8µM*
COc1c(C=O)cc2c3c1CCCN3CCC2	-20%	-10%	5%	-7%	1%
CCOC(=O)c1csc(-c2ccc(OC)c(OC)c2)n1	-4%	5%	34%	12%	-3%
O=C(O)CSc1cccc2cccnc12	8%	?	9%	-4%	14µM*!
Cc1[nH]c2ccc(C(=O)NCCN3CCCCCC3)cc2c1C	?	-30%[57.1 µM]	2%[57 µM]	nt	50µM*
Cc1cccc(N(C)C(=O)CN(C)S(=O)(=O)c2ccc3[nH]c4c(c3c2)CCCC4)c1	?	?	?	nt	11µM*
